Assay results from publication PMC12820563, “FoxP3 forms a head-to-head dimer in vivo and stabilizes its multimerization on adjacent microsatellites”.
In all, about 16,000 sequences were measured (“rpm ratio (pull-down/input)”: median about 0.5, highest 2% from about 5.5 on). The entries come from a sample that favours the highest values as a whole.

Biological target: T1, MBP-FoxP3dN (Mus musculus, UniProt Q99JB6 188-423)
T1 sequence: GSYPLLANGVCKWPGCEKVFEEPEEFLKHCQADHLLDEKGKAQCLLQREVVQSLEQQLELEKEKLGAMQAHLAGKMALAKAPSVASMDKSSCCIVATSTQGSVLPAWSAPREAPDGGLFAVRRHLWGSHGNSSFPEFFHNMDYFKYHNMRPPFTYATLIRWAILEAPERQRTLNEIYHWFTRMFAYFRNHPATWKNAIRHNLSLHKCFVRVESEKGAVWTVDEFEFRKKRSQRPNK
Assay: PD-seq (MBP pull-down with sequencing); 20 mM Tris-HCl pH 7.5, 100 mM NaCl, 1.5 mM MgCl2, 0.4 uM protein, 0.1 uM dsDNA library, 30 min, room temperature, amylose pull-down; high values mean tight binding
Conditions: protein: recombinant; tags: His6-MBP; chain copies: 2; dsDNA, one strand shown
Outline: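 Binding is the reads-per-million enrichment of pull-down relative to input, pooled across replicates. For this, 0.4 µM His6-MBP-tagged mouse FoxP3 or FoxP1 fragment lacking the N-terminus, made in E. coli, was incubated with 0.1 µM Klenow-filled double-stranded degenerate DNA library for 30 min at room temperature in Tris pH 7.5 buffer with NaCl and MgCl2. Complexes bound to amylose resin were washed three times before proteinase K released the DNA for PCR barcoding and Illumina sequencing.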

Sequence | binding signal
GATGATTGTTCTCCCAGCTGATGAATTTCTTTTATCGAGTAAACAAATTTTCCTAATCTTTCTGTTCAAGCGCCATCTAC | 0.545 RPM ratio (pull-down/input)
GATGATTGTTCTCCCAGCTGATGAATTCTTCTCATCGAGTAAACAAATTTTCCTAATCTTTCTGTTCAAGCGCCATCTAC | 0.242 RPM ratio (pull-down/input)
GATGATTGTTCTCCCAGCTGATGAATTTGCATCATCGAGTAAACAAATTTTCCTAATCTTTCTGTTCAAGCGCCATCTAC | 6.33 RPM ratio (pull-down/input)
GATGATTGTTCTCCCAGCTGATGAATTTAACGAGTCGAGTAAACAAATTTTCCTAATCTTTCTGTTCAAGCGCCATCTAC | 0.208 RPM ratio (pull-down/input)
GATGATTGTTCTCCCAGCTGATGAATTGAATATTTCGAGTAAACAAATTTTCCTAATCTTTCTGTTCAAGCGCCATCTAC | 0.671 RPM ratio (pull-down/input)
GATGATTGTTCTCCCAGCTGATGAATTTAGACCGTCGAGTAAACAAATTTTCCTAATCTTTCTGTTCAAGCGCCATCTAC | 0.5 RPM ratio (pull-down/input)
GATGATTGTTCTCCCAGCTGATGAATTGTGTTATTCGAGTAAACAAATTTTCCTAATCTTTCTGTTCAAGCGCCATCTAC | 7.88 RPM ratio (pull-down/input)
GATGATTGTTCTCCCAGCTGATGAATTTTTGGTGTCGAGTAAACAAATTTTCCTAATCTTTCTGTTCAAGCGCCATCTAC | 0.396 RPM ratio (pull-down/input)
GATGATTGTTCTCCCAGCTGATGAATTTTGTACGTCGAGTAAACAAATTTTCCTAATCTTTCTGTTCAAGCGCCATCTAC | 1.18 RPM ratio (pull-down/input)
GATGATTGTTCTCCCAGCTGATGAATTATTGTTATCGAGTAAACAAATTTTCCTAATCTTTCTGTTCAAGCGCCATCTAC | 3.55 RPM ratio (pull-down/input)
GATGATTGTTCTCCCAGCTGATGAATTTTTGTGTTCGAGTAAACAAATTTTCCTAATCTTTCTGTTCAAGCGCCATCTAC | 1.04 RPM ratio (pull-down/input)
GATGATTGTTCTCCCAGCTGATGAATTTAGTTACTCGAGTAAACAAATTTTCCTAATCTTTCTGTTCAAGCGCCATCTAC | 3.04 RPM ratio (pull-down/input)
GATGATTGTTCTCCCAGCTGATGAATTACACTATTCGAGTAAACAAATTTTCCTAATCTTTCTGTTCAAGCGCCATCTAC | 0.606 RPM ratio (pull-down/input)
GATGATTGTTCTCCCAGCTGATGAATTACTATCGTCGAGTAAACAAATTTTCCTAATCTTTCTGTTCAAGCGCCATCTAC | 0.509 RPM ratio (pull-down/input)
GATGATTGTTCTCCCAGCTGATGAATTGTAAGTGTCGAGTAAACAAATTTTCCTAATCTTTCTGTTCAAGCGCCATCTAC | 0.84 RPM ratio (pull-down/input)
GATGATTGTTCTCCCAGCTGATGAATTTATATTATCGAGTAAACAAATTTTCCTAATCTTTCTGTTCAAGCGCCATCTAC | 1.6 RPM ratio (pull-down/input)
GATGATTGTTCTCCCAGCTGATGAATTTTGTTGGTCGAGTAAACAAATTTTCCTAATCTTTCTGTTCAAGCGCCATCTAC | 7.07 RPM ratio (pull-down/input)
GATGATTGTTCTCCCAGCTGATGAATTGCATCCTTCGAGTAAACAAATTTTCCTAATCTTTCTGTTCAAGCGCCATCTAC | 5.53 RPM ratio (pull-down/input)
GATGATTGTTCTCCCAGCTGATGAATTTGCGCATTCGAGTAAACAAATTTTCCTAATCTTTCTGTTCAAGCGCCATCTAC | 7.07 RPM ratio (pull-down/input)
GATGATTGTTCTCCCAGCTGATGAATTGCGCCATTCGAGTAAACAAATTTTCCTAATCTTTCTGTTCAAGCGCCATCTAC | 6.51 RPM ratio (pull-down/input)
GATGATTGTTCTCCCAGCTGATGAATTCCGCAAATCGAGTAAACAAATTTTCCTAATCTTTCTGTTCAAGCGCCATCTAC | 0.692 RPM ratio (pull-down/input)

Sequence | binding signal
GATGATTGTTCTCCCAGCTGATGAATTGTTCGACTCGAGTAAACAAATTTTCCTAATCTTTCTGTTCAAGCGCCATCTAC | 0.414 RPM ratio (pull-down/input)
GATGATTGTTCTCCCAGCTGATGAATTTGCTTTGTCGAGTAAACAAATTTTCCTAATCTTTCTGTTCAAGCGCCATCTAC | 6.34 RPM ratio (pull-down/input)
GATGATTGTTCTCCCAGCTGATGAATTCTGCGTCTCGAGTAAACAAATTTTCCTAATCTTTCTGTTCAAGCGCCATCTAC | 4.55 RPM ratio (pull-down/input)
GATGATTGTTCTCCCAGCTGATGAATTTCCGTGGTCGAGTAAACAAATTTTCCTAATCTTTCTGTTCAAGCGCCATCTAC | 0.282 RPM ratio (pull-down/input)
GATGATTGTTCTCCCAGCTGATGAATTATGCCTATCGAGTAAACAAATTTTCCTAATCTTTCTGTTCAAGCGCCATCTAC | 2.91 RPM ratio (pull-down/input)
GATGATTGTTCTCCCAGCTGATGAATTGATGCATTCGAGTAAACAAATTTTCCTAATCTTTCTGTTCAAGCGCCATCTAC | 6.87 RPM ratio (pull-down/input)
GATGATTGTTCTCCCAGCTGATGAATTTCTGTGGTCGAGTAAACAAATTTTCCTAATCTTTCTGTTCAAGCGCCATCTAC | 0.335 RPM ratio (pull-down/input)
GATGATTGTTCTCCCAGCTGATGAATTCAATAGGTCGAGTAAACAAATTTTCCTAATCTTTCTGTTCAAGCGCCATCTAC | 0.536 RPM ratio (pull-down/input)
GATGATTGTTCTCCCAGCTGATGAATTGTCTCATTCGAGTAAACAAATTTTCCTAATCTTTCTGTTCAAGCGCCATCTAC | 0.539 RPM ratio (pull-down/input)
GATGATTGTTCTCCCAGCTGATGAATTCGTTTGTTCGAGTAAACAAATTTTCCTAATCTTTCTGTTCAAGCGCCATCTAC | 5.83 RPM ratio (pull-down/input)
GATGATTGTTCTCCCAGCTGATGAATTAGGCAGCTCGAGTAAACAAATTTTCCTAATCTTTCTGTTCAAGCGCCATCTAC | 1.13 RPM ratio (pull-down/input)
GATGATTGTTCTCCCAGCTGATGAATTTGTTGTCTCGAGTAAACAAATTTTCCTAATCTTTCTGTTCAAGCGCCATCTAC | 7.77 RPM ratio (pull-down/input)
GATGATTGTTCTCCCAGCTGATGAATTTCCGCCTTCGAGTAAACAAATTTTCCTAATCTTTCTGTTCAAGCGCCATCTAC | 3.28 RPM ratio (pull-down/input)
GATGATTGTTCTCCCAGCTGATGAATTAGACTTGTCGAGTAAACAAATTTTCCTAATCTTTCTGTTCAAGCGCCATCTAC | 0.529 RPM ratio (pull-down/input)
GATGATTGTTCTCCCAGCTGATGAATTCCCATGGTCGAGTAAACAAATTTTCCTAATCTTTCTGTTCAAGCGCCATCTAC | 0.262 RPM ratio (pull-down/input)
GATGATTGTTCTCCCAGCTGATGAATTTCGAACCTCGAGTAAACAAATTTTCCTAATCTTTCTGTTCAAGCGCCATCTAC | 0.301 RPM ratio (pull-down/input)
GATGATTGTTCTCCCAGCTGATGAATTTGTTTTGTCGAGTAAACAAATTTTCCTAATCTTTCTGTTCAAGCGCCATCTAC | 7.57 RPM ratio (pull-down/input)
GATGATTGTTCTCCCAGCTGATGAATTCGACGCATCGAGTAAACAAATTTTCCTAATCTTTCTGTTCAAGCGCCATCTAC | 0.992 RPM ratio (pull-down/input)
GATGATTGTTCTCCCAGCTGATGAATTAACTGTGTCGAGTAAACAAATTTTCCTAATCTTTCTGTTCAAGCGCCATCTAC | 0.556 RPM ratio (pull-down/input)
GATGATTGTTCTCCCAGCTGATGAATTCTGGAATTCGAGTAAACAAATTTTCCTAATCTTTCTGTTCAAGCGCCATCTAC | 0.579 RPM ratio (pull-down/input)
GATGATTGTTCTCCCAGCTGATGAATTGTGATGTTCGAGTAAACAAATTTTCCTAATCTTTCTGTTCAAGCGCCATCTAC | 4.21 RPM ratio (pull-down/input)

Sequence | binding signal
GATGATTGTTCTCCCAGCTGATGAATTGCCATTTTCGAGTAAACAAATTTTCCTAATCTTTCTGTTCAAGCGCCATCTAC | 1.02 RPM ratio (pull-down/input)
GATGATTGTTCTCCCAGCTGATGAATTCATTCCGTCGAGTAAACAAATTTTCCTAATCTTTCTGTTCAAGCGCCATCTAC | 0.236 RPM ratio (pull-down/input)
GATGATTGTTCTCCCAGCTGATGAATTTGAATTTTCGAGTAAACAAATTTTCCTAATCTTTCTGTTCAAGCGCCATCTAC | 0.538 RPM ratio (pull-down/input)
GATGATTGTTCTCCCAGCTGATGAATTCGTCAGGTCGAGTAAACAAATTTTCCTAATCTTTCTGTTCAAGCGCCATCTAC | 0.551 RPM ratio (pull-down/input)
GATGATTGTTCTCCCAGCTGATGAATTCCTGTTTTCGAGTAAACAAATTTTCCTAATCTTTCTGTTCAAGCGCCATCTAC | 0.929 RPM ratio (pull-down/input)
GATGATTGTTCTCCCAGCTGATGAATTCTACGCATCGAGTAAACAAATTTTCCTAATCTTTCTGTTCAAGCGCCATCTAC | 0.854 RPM ratio (pull-down/input)
GATGATTGTTCTCCCAGCTGATGAATTGTTCACGTCGAGTAAACAAATTTTCCTAATCTTTCTGTTCAAGCGCCATCTAC | 0.396 RPM ratio (pull-down/input)
GATGATTGTTCTCCCAGCTGATGAATTTTTTACGTCGAGTAAACAAATTTTCCTAATCTTTCTGTTCAAGCGCCATCTAC | 0.246 RPM ratio (pull-down/input)
GATGATTGTTCTCCCAGCTGATGAATTGCGAATCTCGAGTAAACAAATTTTCCTAATCTTTCTGTTCAAGCGCCATCTAC | 2.16 RPM ratio (pull-down/input)
GATGATTGTTCTCCCAGCTGATGAATTACTGCATTCGAGTAAACAAATTTTCCTAATCTTTCTGTTCAAGCGCCATCTAC | 6.01 RPM ratio (pull-down/input)
GATGATTGTTCTCCCAGCTGATGAATTTGCATTGTCGAGTAAACAAATTTTCCTAATCTTTCTGTTCAAGCGCCATCTAC | 5.29 RPM ratio (pull-down/input)
GATGATTGTTCTCCCAGCTGATGAATTTTGCTTCTCGAGTAAACAAATTTTCCTAATCTTTCTGTTCAAGCGCCATCTAC | 2.58 RPM ratio (pull-down/input)
GATGATTGTTCTCCCAGCTGATGAATTTCTTGCGTCGAGTAAACAAATTTTCCTAATCTTTCTGTTCAAGCGCCATCTAC | 0.535 RPM ratio (pull-down/input)
GATGATTGTTCTCCCAGCTGATGAATTAGTTTTCTCGAGTAAACAAATTTTCCTAATCTTTCTGTTCAAGCGCCATCTAC | 4.62 RPM ratio (pull-down/input)
GATGATTGTTCTCCCAGCTGATGAATTTGTGTGTTCGAGTAAACAAATTTTCCTAATCTTTCTGTTCAAGCGCCATCTAC | 5.99 RPM ratio (pull-down/input)
GATGATTGTTCTCCCAGCTGATGAATTTTCAACTTCGAGTAAACAAATTTTCCTAATCTTTCTGTTCAAGCGCCATCTAC | 0.307 RPM ratio (pull-down/input)
GATGATTGTTCTCCCAGCTGATGAATTCTGGCATTCGAGTAAACAAATTTTCCTAATCTTTCTGTTCAAGCGCCATCTAC | 4.83 RPM ratio (pull-down/input)
GATGATTGTTCTCCCAGCTGATGAATTTCTGTATTCGAGTAAACAAATTTTCCTAATCTTTCTGTTCAAGCGCCATCTAC | 1.38 RPM ratio (pull-down/input)
GATGATTGTTCTCCCAGCTGATGAATTGTCATCCTCGAGTAAACAAATTTTCCTAATCTTTCTGTTCAAGCGCCATCTAC | 0.941 RPM ratio (pull-down/input)
GATGATTGTTCTCCCAGCTGATGAATTCGGCACTTCGAGTAAACAAATTTTCCTAATCTTTCTGTTCAAGCGCCATCTAC | 0.811 RPM ratio (pull-down/input)
GATGATTGTTCTCCCAGCTGATGAATTGTCTTGCTCGAGTAAACAAATTTTCCTAATCTTTCTGTTCAAGCGCCATCTAC | 0.461 RPM ratio (pull-down/input)
